# Data reported in ChEMBL document CHEMBL4888484, “Replenishing the malaria drug discovery pipeline: Screening and hit evaluation of the MMV Hit Generation Library 1 (HGL1) against asexual blood stage Plasmodium falciparum ,using a nano luciferase reporter read-out” (2022).
# Hit rate of the full screen: of about 4,800 compounds, about 410 (8.5%) showed an effect of 50% or more. For the sample, strong results were picked, then their nearest neighbours and some compounds at random.
# Test system: Plasmodium falciparum
# Test: Confirmatory screen in NF54 pLDH assay, in single point, at 2uM, 72h
# Type: functional, Erythrocyte
# Details: timepoint 72 hour
row,SMILES,% Inhibition [%]
1,Cc1ccc(OCC(=O)Nc2cc(C)nn2-c2nc3c(cnn3-c3ccc(C)c(C)c3)c(=O)[nH]2)cc1,57
2,CC(C)c1ccc(S(=O)(=O)Nc2ccc3nc(NC(=O)c4ccccc4)sc3c2)cc1,6
3,CCOc1cc(-c2cc(-c3ccccc3O)nc3ccc4ccccc4c23)cc(Br)c1O,92
4,COc1ccc(-c2cc3nn(CC(=O)NCCC(C)C)c(=O)n3c(C)n2)cc1,1
5,Cc1[nH]c2nc3ccccc3n2c(=O)c1Cc1ccccc1Cl,-15
6,CCCOc1ccc(Nc2cc(C)nc3ccc(Cl)cc23)cc1,63
7,Nc1cc(F)c(Br)cc1Cl,7
8,COC(=O)c1nc(NC(=O)C2(C)CCCC2)sc1C(C)C,-9
9,COc1ccc(CC(=O)N2CCN(c3cnn4cnnc4c3)CC2)cc1,6
10,Cc1c(C(=O)NC2CC2)cc(-c2ccccc2)n1C,6
11,COc1ccc(OCc2nc3cc4c(cc3cc2C(=O)O)OCO4)cc1,5
12,O=C1C2CC2C(=O)N1Cc1ccccc1 (stereo not given),10
13,O=C(N[C@@H](N1CCCC1)C(Cl)(Cl)Cl)c1ccc(Cl)cc1,-13
14,C[C@@H](C1CCCC1)N1C(=O)NC(CC(F)(F)F)C1=O (stereo not given in full),-23
15,O=C(N[C@H]1CC12CC2)c1ccncc1F,-22
16,CCn1nccc1C(=O)N1CC[C@H](CC(=O)NCc2ccncc2)C1,6
17,COc1ccc(CCNCC(=O)Nc2c3c(nc4ccccc24)N(C)CC3)cc1OC,6
18,CCCc1nnc(N(Cn2nnc3ccccc32)C(=O)CN2CCOCC2)s1,2
19,CN([C@H]1CCc2nn(CC3CC3)c(=O)n2CC1)S(=O)(=O)c1ccccc1C(F)(F)F,1
20,Cc1cc(CN(C)Cc2nccn2C)ccc1N1CCCCC1,1
21,O=C(C[C@H]1CCN(S(=O)(=O)c2ccc(F)cc2F)C1)NCc1ccccc1,10
22,CCC(=O)N1CCC(Nc2cccc(-c3nc(C4CC4)n[nH]3)c2)CC1,-24
23,CCc1cccc(NC(=O)N2CCC3(CC2)C(=O)N(CC(=O)Nc2ccc(F)cc2)CN3c2ccccc2)c1,30
24,COc1cccc(NC(=O)N2CCN(c3nc4ccccc4n(Cc4ccccc4)c3=O)CC2)c1,0
25,O=C(CNc1cc(F)c(F)cc1F)NC(=O)NCC(F)(F)F,-5

row,SMILES,% Inhibition [%]
1,c1ccc(CCc2nnc3n2CCOC3)cc1,3
2,Cc1nn(C(C)(C)C)c2nc(C3CC3)cc(C(=O)N(C)c3ccccc3)c12,87
3,C#CCn1ccc(O)c(Cc2ccccc2)c1=O,14
4,O=C(Nc1ccc(NC2CCOCC2)cc1)c1cc(F)c(O)c(F)c1,-10
5,Cc1nn(C)c(Cl)c1CNC[C@@H](c1ccsc1)N(C)C,9
6,O=C(Nc1c(S(=O)(=O)c2ccccc2)c2nc3ccccc3nc2n1CCc1ccccc1)c1ccc(Cl)cc1,96
7,O[C@H]1Cc2ccccc2[C@H]1Nc1nc(-c2ccccn2)nc2c1CCNC2,-7
8,O=S(=O)(N[C@H]1CCc2nnc(-c3ccc(F)cc3)n2C1)c1cccnc1,13
9,COc1ccccc1-n1c(=O)n(C2CCCC2)c(=O)c2c1ncn2Cc1ccccc1Cl,34
10,Cn1c(CN2CCOC[C@@]23CCOC3)nnc1C1CC1,13
11,COc1cc2c(cc1CNc1nc(N)nc3c1CCNCC3)CCC2,11
12,CC(C)c1cc(=O)[nH]c(-n2nc(C3CC3)cc2NC(=O)Cc2ccc(Cl)cc2)n1,67
13,O=C(NCCc1ccc(O)cc1)c1ccc2n[nH]c(=O)n2c1,-20
14,CCOc1cc(CNCCN2CCOCC2)cc(Cl)c1OCc1ccccc1,9
15,COc1ccc(-c2cn3cc(C)nc3n2C)cc1,0
16,CC1CC(NC(=O)NC2CS(=O)(=O)c3ccccc32)C(=O)N1c1ccccc1 (stereo not given),-1
17,Cc1cccc(C(=O)Nc2ccc(N3CCCCCC3)cc2C(=O)O)c1,-10
18,O=C(c1cc2ccccc2[nH]1)N1CCc2sc(Cl)cc2C1,5
19,CCc1ccc(NC(=O)c2c(C)sc3ncnc(N4CCCCC4)c23)cc1,12
20,Cc1cc(-c2ccccc2)c(C#N)c(=O)n1C(=O)c1ccc(C#N)cc1,11
21,Fc1ccc(COc2cccc(CNCCN3CCOCC3)c2)cc1,-3
22,Cc1ccc(NC(=O)Cn2c(=O)n(Cc3ccco3)c(=O)c3ccccc32)c(C)c1,-13
23,COCCN(Cc1c(-c2ccccc2)noc1N1CCN(C)CC1)C(=O)c1ccc(C)cc1,12
24,O=S1(=O)CCN(OCc2ccc(Cl)cc2)CC1,15
25,COc1cccc(-c2cc3c(N4CCN(c5ccccn5)CC4)nccn3n2)c1,4

row,SMILES,% Inhibition [%]
1,C[C@H](O)CNCc1ccc(Cl)cc1Cl,1
2,O=C(c1cncc(Br)c1)N1CC[C@H](c2nc(C3CCOCC3)no2)C1,10
3,CC(=O)c1cc(-c2cc(O)cc(CC[C@H]3CCCCN3)c2)ccc1O,85
4,CC(C)N1CCC(NC(=O)NCC2CCCCCCC2)CC1,6
5,CCN1CCN(c2cccc(NC(=O)c3ccc4[nH]c5ccccc5c(=O)c4c3)c2)CC1,100
6,COc1ccc(-c2cc(C(F)(F)F)nc(-n3nc(-c4cccc(OC)c4)c(Cl)c3-c3cccc(OC)c3)n2)cc1,92
7,CCn1cc(Cl)c(C(=O)N2N=C3/C(=C/c4ccc5c(c4)OCO5)CCCC3C2c2ccc3c(c2)OCO3)n1 (stereo not given),8
8,CN(C(=O)c1n[nH]c2c1CCC2)[C@H]1CCCc2c1cnn2C,-4
9,COc1cc(OC)cc(C(=O)Nc2ccc3nc(N4CCC(C)CC4)cc(C)c3c2)c1,40
10,O=C(Cc1c(Cl)cccc1Cl)N1CC[C@]2(CCOC2)C1,-19
11,COc1cccc(CC(=O)N2CCc3nc(N4CCC(C)CC4)nc(Oc4ccccc4OC)c3C2)c1,61
12,CCn1ncc(C(=O)n2nc(C)cc2C)c1C,10
13,Cc1cc(C(=O)NCCCS(N)(=O)=O)c(Cl)cc1F,-7
14,CCN1C(=O)[C@]2(NC3(CCCCC3)C(=O)N2CC)c2ccccc21,-11
15,Cc1ccc(NC(=O)Nc2cccc(-c3ccc(N4CCN(C)CC4)nn3)c2)cc1C,13
16,Cc1ccc(NC(=O)c2c(C)nc3sc(C(=O)NCc4ccccc4)c(N)c3c2-c2ccccc2Cl)c(C)c1,87
17,O=C(Nc1ccccc1)c1ccc2c(c1)C(=O)N(CCc1ccccc1)C2=O,-15
18,CC1=NN(c2nc(C)cc(O)n2)C(=O)C1,-6
19,CC(C)n1nccc1NC(=O)c1c[nH]c2ccc(F)cc2c1=O,-4
20,O=c1c2ccccc2nc2cc(-c3ccc(O)cc3)c(-c3ccccc3)nn12,28
21,O=C(C1CCC1)N1CCC[C@H]1c1nc(C2CCOCC2)no1,12
22,COc1ccc2c(c1)[n+](CC(=O)c1ccc(-c3ccc(Br)cc3)cc1)c(CO)n2C,54
23,O=C(Cn1c(Cc2ccc(Cl)cc2)nc2ccccc21)Nc1ccccc1,9
24,COc1ccc(CCNC(=O)c2cc3c(=O)[nH]c(C)cn3n2)cc1OC,8
25,CC1([C@@](O)(C#CC[N+]2(C)CCCCC2)c2ccccc2)CCCC1,43

row,SMILES,% Inhibition [%]
1,Cc1c(S(=O)(=O)NCCn2nc(C(F)(F)F)cc2C)cnn1C,8
2,O=C(Nc1ccc(Cl)cc1)n1c(=S)oc2cc(Br)ccc21,2
3,C=CCOc1cc(C(=O)N2CCCCC2)cc2occc12,11
4,c1csc(CNC2CCCCCCC2)c1,-2
5,CCC1C(C(=O)NCCN(C)CCOC)CCN1C(=O)OC(C)(C)C (stereo not given),1
6,COc1cccc(-c2nn(-c3nc(-c4ccccc4)cc(C(F)(F)F)n3)c(-c3cccc(OC)c3)c2Cl)c1,35
7,Cc1nnc(CC(=O)NC2CC(OCc3ccccc3)C2(C)C)o1 (stereo not given),8
8,CC(C)c1nc(O)cc(CN2CCCCC2)n1,4
9,Cc1c(C)n(CC(O)CNC(C)c2ccccc2)c2c(Cl)cccc12 (stereo not given),73
10,c1ccc(-c2cn(-c3ccccc3)c3ncnc(N4CCCC4)c23)cc1,13
11,COc1ccc(S(=O)(=O)N2CC[C@@H]3[C@@H](COCCN3Cc3ccccc3)C2)cc1,0
12,CCc1ccsc1CN=C(N)NC1CCCCC1,-9
13,CCCc1noc([C@H]2CC(=O)N(c3ccccc3C)C2)n1,8
14,O=C(Nc1ccc(N2CCn3c(nc4ccccc43)C2)cc1)c1ccc(F)cc1,14
15,Clc1ccc(-c2onc3c2CCCC3)cc1,9
16,Cn1c(=O)c2c(ncn2CC(=O)N(Cc2ccccc2)C2CC2)n(C)c1=O,2
17,CCCOc1cc(=O)c(C(=O)N2CCCC2)nn1-c1ccc(C)cc1,0
18,O=S(=O)(c1ccc2nncn2c1)N(Cc1cccc(Cl)c1)c1ccccc1,9
19,CC(O)CC(C)(C)CNC1CCCc2occc21 (stereo not given),-9
20,Cn1nc(C(=O)NC2CCCCC2)cc1C(=O)NC1CCCCC1,12
21,Cn1ncc2c(N3CC(=O)N(C4CC4)C3)ncnc21,-15
22,Cc1ccc(NS(=O)(=O)c2ccc(NC(=O)CN(c3cc(Cl)ccc3C)S(C)(=O)=O)cc2)cc1C,-13
23,Cc1ccc(C(=O)NCCn2cnc3ccccc3c2=O)cn1,-7
24,O=C1Nc2ccccc2[C@@]12Nc1ccccc1CO2,9
25,CC(=O)N1CCCN(C(=O)c2ccccc2)CCNC(=O)[C@@H]2CCC[C@@H]21,9
